Assay results as given in PubChem BioAssay (Tox21).
Values without a mark were called inactive. Inconclusive results are not listed. Where a call stands in place of a potency, no number is given. Active and inactive are the calls of the source. Unless noted, calls follow the shape of the full dose curve.

Key:
[1] = Nuclear factor erythroid 2-related factor 2/antioxidant responsive element (Nrf2/ARE) small molecule agonists: qHTS cell viability counter screen in human keratinocytes (AID 1919968; active = well fitted curve in the direction sought with a large enough effect in the repeat runs; an effect the other way counts as inactive or inconclusive; also: nearly all actives have a fitted effect of over 55% in size; also: potency is read from the fitted curve at half-maximal effect)
Summary of the method: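 KeratinoSens HaCaT cells, 1,500/well, preincubated 5 h, then exposed to compounds in DMSO for 23 h at 37 C/5% CO2. Viability read as CellTiter-Fluor fluorescence after 1 h, in the same wells as the ARE-luciferase read.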

[2] = Nuclear factor erythroid 2-related factor 2/antioxidant responsive element (Nrf2/ARE) small molecule agonists: luciferase reporter gene qHTS assay in human keratinocytes (AID 1919969); also: nearly all actives have a fitted effect of over 35% in size; also: potency is read from the fitted curve at half-maximal effect
[3] = biological target: Gonadotropin-releasing hormone receptor (Homo sapiens) (UniProt P30968); assay: Human gonadotropin-releasing hormone receptor (GnRHR) small molecule agonists, calcium flux assay in GnRHR-HEK293 cells (AID 1920063); also: nearly all actives have a fitted effect of over 35% in size; also: potency is read from the fitted curve at half-maximal effect
Summary of the method: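 HEK293 cells stably expressing human GnRHR were dye-loaded for 1 h at 37 C. Compound was added in agonist mode and fluorescence (Ex/Em 480/540) recorded kinetically for 3 min. Fifteen concentrations, triplicates.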

[4] = biological target: KiSS-1 receptor (Homo sapiens) (UniProt Q969F8); assay: Human kisspeptin (KISS1R) small molecule agonists, calcium flux assay in KISS1R-HEK293 cells (AID 1920064; active = well fitted curve in the direction sought with a large enough effect in the repeat runs; an effect the other way counts as inactive or inconclusive)
Summary of the method: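 HEK293 cells stably expressing human KISS1R were loaded with calcium dye for 1 h at 37 C, then given compound; fluorescence (Ex/Em 480/540) was read kinetically for 3 min. Fifteen concentrations, triplicate.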

[5] = G protein-coupled receptor (GPCR) small molecule agonists, calcium flux assay: HEK293 wild type cell line counter screen (AID 1920065)
Summary of the method: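 Wild-type HEK293 cells plated 18 h, loaded with calcium dye 1 h at 37 C, then compounds added in agonist mode (ATP as positive control). Kinetic fluorescence Ex/Em 480/540 recorded 3 min at 1 sec intervals; 15 concentrations, triplicate.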

[6] = p53 small molecule agonists, cell-based qHTS assay with rat liver microsomes (AID 1963578)
Summary of the method: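 Agonist mode in p53RE-bla reporter cells, with compounds co-incubated 16 h at 37 C alongside 0.5 mg/mL rat liver microsomes and 0.5 mg/mL NADPH (final), followed by a 2 h LiveBLAzer detection step.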

[7] = p53 small molecule agonists, cell-based qHTS assay with human liver microsomes: qHTS cell viability counter screen (AID 1963579); also: nearly all actives have a fitted effect of over 45% in size
Summary of the method: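 Metabolically activated exposure: compounds, human liver microsomes and NADPH (0.5 mg/mL final apiece) were added to p53RE-bla cells seeded 5 h earlier, left 16 h at 37 C, and then assessed for viability by CellTiter-Glo luminescence.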

[8] = p53 small molecule agonists, cell-based qHTS assay with rat liver microsomes: qHTS cell viability counter screen (AID 1963580); also: nearly all actives have a fitted effect of over 45% in size
Summary of the method: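 p53RE-bla HCT-116 cells were exposed 16 h at 37 C to compounds with rat liver microsomes (0.5 mg/mL) and NADPH (0.5 mg/mL). Viability was measured in the same wells as ATP content by CellTiter-Glo luminescence.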

[9] = p53 small molecule agonists, cell-based qHTS assay: qHTS cell viability counter screen (AID 1963581); also: nearly all actives have a fitted effect of over 45% in size
Summary of the method: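 p53RE-bla HCT-116 cells, compounds added 5 h after plating and incubated 16 h at 37 C. Cytotoxicity measured in the same wells as intracellular ATP by CellTiter-Glo luminescence after 30 min at room temperature.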

[10] = p53 small molecule agonists, cell-based qHTS assay (AID 1963582; active = well fitted activation curve with a large enough effect in the signal ratio in the repeat runs, not every such curve was filed as active; the % refers to the signal ratio)
Summary of the method: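 p53RE-bla reporter cells, compounds added in DMSO after 5 h plating, incubated 16 h at 37 C. Beta-lactamase read via 2 h room-temperature LiveBLAzer B/G FRET substrate, fluorescence intensity.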

[11] = biological target: 5-hydroxytryptamine receptor 2A (Homo sapiens) (UniProt P28223); assay: 5-hydroxytryptamine receptor 2A (HTR2A) small molecule agonists, cell-based qHTS assay (AID 1963587); also: nearly all actives have a fitted effect of over 30% in size; also: potency is read from the fitted curve at half-maximal effect
Summary of the method: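 CHO cells stably expressing human HTR2A, plated 18 h, loaded with calcium dye 1 h at 37 C. Agonist mode: compounds added and intracellular calcium fluorescence recorded kinetically for 2 min at 1 sec intervals.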

[12] = biological target: Muscarinic acetylcholine receptor M1 (Homo sapiens) (UniProt P11229); assay: Cholinergic receptor muscarinic 1 (CHRM1) small molecule antagonists, cell-based qHTS assay (AID 1963588); also: nearly all actives have a fitted effect of over 40% in size; also: potency is read from the fitted curve at half-maximal effect
Summary of the method: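 CHRM1-CHO calcium-flux assay, antagonist mode. Cells were seeded 18 h, dye-loaded 1 h at 37 C and given compound for 5 min at RT, then acetylcholine was added at 50nM. FDSS fluorescence was read 3 min; 15 concentrations, three runs.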

[13] = biological target: Muscarinic acetylcholine receptor M1 (Homo sapiens) (UniProt P11229); assay: Cholinergic receptor muscarinic 1 (CHRM1) small molecule agonists, cell-based qHTS assay (AID 1963589); also: nearly all actives have a fitted effect of over 35% in size
Summary of the method: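 CHO cells stably expressing human CHRM1 were loaded with calcium dye for 1 h at 37 C, then compound was added in agonist mode. Intracellular calcium fluorescence was followed kinetically at 1 s intervals. Fifteen concentrations were tested in three independent runs.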

[14] = cAMP Responsive Elements (CRE) small molecule agonists, cell-based qHTS assay (AID 1963590)
Summary of the method: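 CRE-bla HEK 293T cells, 2,000/well in DMEM with 10% dialyzed FBS and 25 mM HEPES, pre-incubated 18 h at 37 C, then exposed to compound 3 h at 37 C. Beta-lactamase reporter read with LiveBLAzer B/G FRET substrate after 2 h at room temperature.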

[15] = cAMP Responsive Elements (CRE) small molecule antagonists, cell-based qHTS assay (AID 1963591; active = well fitted inhibition curve with a large enough effect in the signal ratio in the repeat runs, not every such curve was filed as active; the % refers to the signal ratio)
Summary of the method: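 CRE-bla HEK293T cells plated 18 h, then given compound plus NKH477 at 0.25 uM final for 3 h at 37C. Beta-lactamase reporter read with LiveBLAzer B/G FRET substrate after 2 h at room temperature.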

[16] = biological target: Beta-2 adrenergic receptor (Homo sapiens) (UniProt P07550); assay: Adrenergic beta2 receptor (ADRB2) small molecule antagonists, cell-based qHTS assay (AID 1963592); also: series mostly up to about 92 µM; nearly all actives have a fitted effect of over 50% in size
Summary of the method: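 Cells (CHO, stable ADRB2 overexpression) incubated 18-20hr at 37C; compounds added from DMSO; agonist mix (1nM isoproterenol, 100uM IBMX, 25uM Ro-20-1724) added; 0.5hr RT; d2-cAMP and anti-cAMP-cryptate added; 1hr RT; 665/615 nm read.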

[17] = biological target: D(2) dopamine receptor (Homo sapiens) (UniProt P14416); assay: Dopamine D2 receptor (DRD2) small molecule agonists, cell-based qHTS assay (AID 1963594); also: nearly all actives have a fitted effect of over 35% in size
Summary of the method: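 HEK293 cells stably expressing human DRD2, pre-treated with PDE inhibitor Ro20-1724 (0.1 mM final) and compound 10 min at room temperature, then stimulated with NKH477 (200nM […]) for 30 min. cAMP read by HTRF (665/620 nm).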

[18] = biological target: D(2) dopamine receptor (Homo sapiens) (UniProt P14416); assay: Dopamine D2 receptor (DRD2) small molecule antagonists, cell-based qHTS assay (AID 1963595; active = well fitted inhibition curve with a large enough effect in the signal ratio in the repeat runs, with a control signal flat; the % refers to the signal ratio)
Summary of the method: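 Antagonism was scored as restored cAMP in HEK293-DRD2 cells. These cells were stimulated with 200 nM NKH477 and 12 nM quinpirole for 30 min at room temperature, in the presence of 0.1 mM Ro20-1724.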

[19] = biological target: 5-hydroxytryptamine receptor 2A (Homo sapiens) (UniProt P28223); assay: 5-hydroxytryptamine receptor 2A (HTR2A) small molecule antagonists, cell-based qHTS assay (AID 1963586); also: nearly all actives have a fitted effect of over 45% in size; also: potency is read from the fitted curve at half-maximal effect
Summary of the method: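 Antagonist-mode intracellular calcium assay: DOI (4 nM) added after 5 min compound pre-incubation at room temperature to dye-loaded HTR2A-CHO cells. Fluorescence followed for 3 min, sampled every second.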

Chain of KiSS-1 receptor (Homo sapiens) (Q969F8 whole entry, looked up): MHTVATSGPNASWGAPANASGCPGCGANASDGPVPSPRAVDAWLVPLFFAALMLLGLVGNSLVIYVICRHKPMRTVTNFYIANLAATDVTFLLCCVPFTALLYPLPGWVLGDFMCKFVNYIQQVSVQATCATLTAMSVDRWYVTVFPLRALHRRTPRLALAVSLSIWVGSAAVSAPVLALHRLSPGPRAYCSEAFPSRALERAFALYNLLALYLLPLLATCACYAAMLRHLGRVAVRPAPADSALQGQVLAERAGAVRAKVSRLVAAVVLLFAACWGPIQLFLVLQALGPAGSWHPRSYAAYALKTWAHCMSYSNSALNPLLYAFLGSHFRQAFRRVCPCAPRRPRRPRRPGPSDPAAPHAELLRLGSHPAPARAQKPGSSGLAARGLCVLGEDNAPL
Chain of 5-hydroxytryptamine receptor 2A (Homo sapiens) (P28223 whole entry, looked up): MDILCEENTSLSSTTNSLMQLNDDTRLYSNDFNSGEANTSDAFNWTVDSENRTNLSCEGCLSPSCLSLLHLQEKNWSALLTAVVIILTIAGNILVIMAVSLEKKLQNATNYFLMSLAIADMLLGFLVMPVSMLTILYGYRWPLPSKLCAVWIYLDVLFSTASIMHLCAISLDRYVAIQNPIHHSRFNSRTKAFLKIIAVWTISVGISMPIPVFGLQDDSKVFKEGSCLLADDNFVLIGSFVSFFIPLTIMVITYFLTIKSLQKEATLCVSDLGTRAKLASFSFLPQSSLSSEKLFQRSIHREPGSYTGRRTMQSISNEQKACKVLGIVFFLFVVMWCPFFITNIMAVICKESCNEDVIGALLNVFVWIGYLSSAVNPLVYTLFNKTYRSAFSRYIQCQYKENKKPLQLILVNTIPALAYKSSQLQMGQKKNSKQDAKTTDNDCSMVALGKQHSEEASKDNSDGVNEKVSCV
Chain of D(2) dopamine receptor (Homo sapiens) (P14416 whole entry, looked up): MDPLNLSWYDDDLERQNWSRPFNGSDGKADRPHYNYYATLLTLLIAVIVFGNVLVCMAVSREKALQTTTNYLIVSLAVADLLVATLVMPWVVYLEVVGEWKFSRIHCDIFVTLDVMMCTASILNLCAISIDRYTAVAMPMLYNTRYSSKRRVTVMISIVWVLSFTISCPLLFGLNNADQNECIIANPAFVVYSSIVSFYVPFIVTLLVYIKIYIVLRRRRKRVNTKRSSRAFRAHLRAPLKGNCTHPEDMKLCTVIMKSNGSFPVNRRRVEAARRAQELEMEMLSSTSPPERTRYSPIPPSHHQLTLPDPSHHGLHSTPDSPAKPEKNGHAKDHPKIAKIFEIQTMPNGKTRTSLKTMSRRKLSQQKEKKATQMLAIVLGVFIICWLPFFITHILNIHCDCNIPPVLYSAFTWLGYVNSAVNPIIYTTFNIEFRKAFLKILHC
Chain of Beta-2 adrenergic receptor (Homo sapiens) (P07550 whole entry, looked up): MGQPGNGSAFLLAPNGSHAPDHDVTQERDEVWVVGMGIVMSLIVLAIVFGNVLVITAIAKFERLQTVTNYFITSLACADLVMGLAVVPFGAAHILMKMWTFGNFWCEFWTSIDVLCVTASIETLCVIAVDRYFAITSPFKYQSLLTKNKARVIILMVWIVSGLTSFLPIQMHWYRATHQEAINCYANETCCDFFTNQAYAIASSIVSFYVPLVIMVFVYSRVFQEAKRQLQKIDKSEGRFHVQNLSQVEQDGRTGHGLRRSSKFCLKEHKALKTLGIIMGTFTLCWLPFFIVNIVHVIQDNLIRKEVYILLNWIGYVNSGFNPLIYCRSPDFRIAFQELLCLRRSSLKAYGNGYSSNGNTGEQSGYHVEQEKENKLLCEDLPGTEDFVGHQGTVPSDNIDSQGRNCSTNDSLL
Chain of Gonadotropin-releasing hormone receptor (Homo sapiens) (P30968 whole entry, looked up): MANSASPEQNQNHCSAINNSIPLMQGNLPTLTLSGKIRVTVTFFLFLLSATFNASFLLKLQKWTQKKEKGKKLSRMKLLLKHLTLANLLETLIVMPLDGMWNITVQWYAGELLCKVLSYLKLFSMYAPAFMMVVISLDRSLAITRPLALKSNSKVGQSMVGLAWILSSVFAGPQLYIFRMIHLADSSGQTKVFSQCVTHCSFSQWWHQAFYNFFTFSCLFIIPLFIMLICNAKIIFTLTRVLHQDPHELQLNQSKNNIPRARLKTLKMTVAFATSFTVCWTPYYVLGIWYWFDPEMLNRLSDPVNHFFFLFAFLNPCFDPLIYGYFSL
Chain of Muscarinic acetylcholine receptor M1 (Homo sapiens) (P11229 whole entry, looked up): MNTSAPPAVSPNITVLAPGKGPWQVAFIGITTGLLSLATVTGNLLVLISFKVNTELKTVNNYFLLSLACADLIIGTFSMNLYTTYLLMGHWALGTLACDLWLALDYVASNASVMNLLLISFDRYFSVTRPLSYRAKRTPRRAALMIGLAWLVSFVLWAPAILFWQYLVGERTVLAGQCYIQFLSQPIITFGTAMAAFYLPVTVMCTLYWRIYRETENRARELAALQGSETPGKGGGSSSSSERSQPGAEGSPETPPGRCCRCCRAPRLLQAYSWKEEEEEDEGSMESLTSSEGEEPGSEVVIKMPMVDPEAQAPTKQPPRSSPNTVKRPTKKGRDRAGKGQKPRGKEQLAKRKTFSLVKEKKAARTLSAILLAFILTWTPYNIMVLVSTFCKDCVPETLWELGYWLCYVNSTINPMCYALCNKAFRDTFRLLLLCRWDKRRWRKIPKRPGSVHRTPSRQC

Compound | Potency [1] | Potency [2] | Potency [3] | outcome [4] | outcome [5] | Potency [6] | Potency [7] | Potency [8] | Potency [9] | Potency [10] | Potency [11] | Potency [12] | Potency [13] | Potency [14] | Potency [15] | Potency [16] | Potency [17] | Potency [18] | Potency [19]
CCCCOC(=O)CC | inactive | inactive | inactive | inactive | inactive | inactive | inactive | inactive | inactive | inactive | inactive | inactive | inactive | inactive | inactive | inactive | inactive | inactive | 
COC(=O)N/N=C/c1c[n+]([O-])c2ccccc2[n+]1[O-] | inactive | inactive | 19 µM (active) | inactive | inactive | inactive | inactive | inactive | inactive | inactive | 15.1 µM (active) | inactive | inactive | inactive | inactive | inactive | inactive | inactive | 
CO[Si](C)(OC)c1ccccc1 | inactive | inactive | inactive | inactive | inactive | inactive | inactive | inactive | inactive | inactive | inactive | inactive | inactive | inactive |  | inactive | inactive | inactive | inactive
Nc1c2c(nc3c1CCC3)CCCC2 | inactive | inactive | inactive | inactive | inactive | inactive | inactive | inactive | inactive | inactive | inactive | inactive | inactive | inactive |  | inactive | inactive | inactive | 
O=C(O)C(=O)Cc1c[nH]c2ccccc12 | inactive | 54.5 µM (active) | inactive | inactive | inactive | inactive | inactive | inactive | inactive | inactive | inactive | inactive |  | inactive |  | inactive | inactive | inactive | inactive
CC1c2ccccc2CN1NC(=O)c1ccc(Cl)c(S(N)(=O)=O)c1 (stereo not drawn) | inactive | inactive | inactive | inactive | inactive | inactive | inactive | inactive | inactive | inactive |  | inactive | inactive | inactive | inactive | inactive | inactive | inactive | inactive
O=C(O)CCN(C1(C(=O)NO)CCCC1)S(=O)(=O)c1ccc(Oc2ccc(F)cc2)cc1 | inactive | inactive | inactive | inactive | inactive | inactive | inactive | inactive | inactive | inactive | inactive | inactive | inactive | inactive |  | inactive | inactive | inactive | inactive
Nc1cc(C(F)(F)F)ccc1S | 26.6 µM (active) | 13.3 µM (active) | inactive | inactive | inactive | inactive | inactive | inactive | inactive |  |  |  | inactive |  |  |  | inactive | inactive | inactive
CC(COC(C)(C)C)OCCCO (stereo not drawn) | inactive | inactive | inactive | inactive | inactive | inactive | inactive | inactive | inactive | inactive | inactive | inactive | inactive |  |  | inactive |  | inactive | inactive
CC(C)(Sc1cc(C(C)(C)C)c(O)c(C(C)(C)C)c1)Sc1cc(C(C)(C)C)c(O)c(C(C)(C)C)c1 | inactive | inactive | inactive | inactive | inactive | inactive | inactive | inactive | inactive | inactive |  |  |  | inactive |  | inactive | inactive | inactive | 
COC(=O)NN | inactive | inactive | inactive | inactive | inactive | inactive | inactive | inactive | inactive | inactive | inactive | inactive | inactive | inactive |  | inactive | inactive | inactive | inactive
CN=C(NC#N)Nc1ccc(C2=NNC(=O)CC2C)cc1 (stereo not drawn) | inactive | inactive | inactive | inactive | inactive | inactive | inactive | inactive | inactive |  | inactive | inactive |  | inactive | inactive | inactive |  | inactive | inactive
O=C(CCC1CCN(Cc2ccccc2)CC1)c1ccc2c(c1)NCCCC2 | inactive | inactive | inactive | inactive | inactive | inactive | inactive | inactive | inactive | inactive |  | 3.26 µM (active) | inactive | inactive |  | inactive | inactive |  | 2.59 µM (active)
Cc1cc(O)c(C)c(C)c1O | inactive | inactive | inactive | inactive | inactive | inactive | inactive | inactive | inactive | inactive | inactive |  |  | inactive | inactive |  | inactive | inactive | inactive
CCOC(=O)C1=NOC(c2ccccc2)(c2ccccc2)C1 | inactive | inactive | inactive | inactive | inactive | inactive | inactive | inactive | inactive | inactive | inactive |  | inactive | inactive |  | inactive | inactive | inactive | inactive
NNc1nnc(NN)c2ccccc12 | inactive | inactive | inactive | inactive | inactive | inactive | inactive | inactive | inactive | inactive | inactive | inactive | inactive | inactive | inactive | inactive | inactive | inactive | 
